{"source": "PubChem BioAssay (NCI)", "note": "This is part of a sample that, as a whole, favours compounds with a hit. Of some 83,000 tested, about 20% had one in any assay.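 Plates (96-well) were seeded with cells, treated with compound at one concentration, and incubated for 48 hours before percent growth was determined.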 Active and inactive are the calls of the source. How the source made its calls: active means growth percent below 10; inactive means the rest."}
{"system": "HL-60(TB) leukemia", "assay": "NCI-60 one-dose screen, 48 h (100 = growth as untreated, 0 = no growth, -100 = all killed)", "settings": "10 µM unless noted"}
{"smiles": "Nc1ccc(-c2nnc(SCc3ccc(O)c4ncccc34)n2-c2ccccc2)cc1", "growth": "11.5% (inactive)"}
{"smiles": "CNC(=O)c1cc(Oc2ccc3nc(NC(=O)c4cccc(C(F)(F)F)c4)sc3c2)ccn1", "growth": "143% (inactive)"}
{"smiles": "Nn1c(N/N=C/c2nc3ccccc3s2)n[nH]c1=S", "growth": "136% (inactive)"}
{"smiles": "CCN(CC)c1ccc(C=O)c(OCc2cn(CC(=O)Nc3ccc(Cl)cc3)nn2)c1", "growth": "69.7% (inactive)"}
{"smiles": "CCOC(=O)C(=O)Nc1ccc2c(ccn2C(=O)c2cccc(F)c2)c1", "growth": "99.2% (inactive)"}
{"smiles": "NC(N)=Nc1ccc(Nc2cccc(Nc3ccc(Cl)c(C(F)(F)F)c3)c2)cn1", "growth": "-40.5% (active)"}
{"smiles": "COc1ccc2c(c1)c(-c1nnc(N)nc1-c1c[nH]c3ccc(F)cc13)cn2C", "growth": "-0.122% (active)"}
{"smiles": "Clc1ccc2c(NCCCn3ccnc3)c3oc4ccccc4c3nc2c1", "growth": "40.4% (inactive)"}
{"smiles": "COc1ccc(-c2nnc(SCc3ccc(O)c4ncccc34)o2)cc1", "growth": "18.3% (inactive)"}
{"smiles": "Cn1cc(-c2nnc(N)nc2-c2c[nH]c3ccc(F)cc23)c2cc(Br)ccc21", "growth": "-20.7% (active)"}
{"smiles": "O=C(NNc1nc2cc(F)c(F)cc2n2c(CN3CC4CNCC4C3)ccc12)c1cnccn1", "note": "(centres undefined)", "growth": "-1.93% (active)"}
{"smiles": "COc1ccc(OC)c(-c2nc(SCC(=O)c3ccc(Br)cc3)nc(Nc3ccc(S(N)(=O)=O)cc3)c2C#N)c1", "growth": "25.9% (inactive)"}
{"smiles": "COC(=O)C(Cc1ccccc1)NS(=O)(=O)/N=C1\\NC(=O)NC1=C(Cl)Cl", "note": "(centres undefined)", "growth": "96.1% (inactive)"}
{"smiles": "CC1(C)CC[C@]2(C(=O)N3CCCN(CC#N)CC3)CC[C@]3(C)C(=CC[C@@H]4[C@@]5(C)CC[C@H](O)C(C)(C)[C@@H]5CC[C@]43C)[C@H]2C1", "growth": "-15.9% (active)"}
